From PubChem BioAssay AID687016 (The Scripps Research Institute Molecular Screening Center, 2013) come the findings set out here.

The whole screen tested about 370,000 compounds, of which about 2,800 (0.76%) were called active. What follows is part of a selection rich in actives, with near analogues and random picks from the rest. Unmarked numbers belong to inactive results. Rule as the data show it: active = inhibition above about 21%; inactive = the rest.

E3 ubiquitin-protein ligase UHRF1 (Homo sapiens), sequence (Q96T88 whole entry, looked up, the tested form may be a part): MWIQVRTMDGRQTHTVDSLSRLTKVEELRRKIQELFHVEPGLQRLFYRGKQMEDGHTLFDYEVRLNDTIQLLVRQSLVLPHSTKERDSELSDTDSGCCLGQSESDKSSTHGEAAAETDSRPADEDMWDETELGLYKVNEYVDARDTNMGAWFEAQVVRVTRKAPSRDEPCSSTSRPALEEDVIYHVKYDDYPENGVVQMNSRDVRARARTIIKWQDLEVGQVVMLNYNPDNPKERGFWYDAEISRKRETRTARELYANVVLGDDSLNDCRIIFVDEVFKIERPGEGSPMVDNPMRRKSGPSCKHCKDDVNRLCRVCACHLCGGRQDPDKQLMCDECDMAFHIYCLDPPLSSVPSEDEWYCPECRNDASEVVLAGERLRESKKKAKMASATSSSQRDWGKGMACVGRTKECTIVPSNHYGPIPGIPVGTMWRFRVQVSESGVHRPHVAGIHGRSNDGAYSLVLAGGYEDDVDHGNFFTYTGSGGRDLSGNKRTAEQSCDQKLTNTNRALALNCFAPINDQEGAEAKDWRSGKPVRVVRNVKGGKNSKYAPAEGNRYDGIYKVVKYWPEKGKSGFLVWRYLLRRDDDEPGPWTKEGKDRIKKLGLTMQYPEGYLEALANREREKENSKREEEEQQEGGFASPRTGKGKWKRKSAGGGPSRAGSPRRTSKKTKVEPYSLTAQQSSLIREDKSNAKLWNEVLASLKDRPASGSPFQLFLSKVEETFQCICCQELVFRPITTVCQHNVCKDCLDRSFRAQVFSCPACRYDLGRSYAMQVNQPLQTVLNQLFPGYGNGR

This experiment has as its target E3 ubiquitin-protein ligase UHRF1 (Homo sapiens) (UniProt Q96T88). Nature of the experiment: UHRF1 methylated DNA binding inhibitors, primary screen, counter-screen for MBD2 inhibitor project, biochemical, TR-FRET, human UHRF1, single concentration (AID 687016).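 Also: UHRF1 SRA domain binding a hemimethylated CpG hairpin DNA probe; 0% = median of test compound wells and 100% = reference inhibitor.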 To be noted: UHRF1 binding to methylated oligo, at 4.4 µM, stronger effect = higher value. (A counterscreen serves to expose hits that act by an unwanted route or on another target.)
A word on the inhibition: it is the drop in the measured response relative to a control, in per cent. Consider `CCCn1c(C(Cc2ccccc2)NC(=O)COC)nc2ccccc21` (stereo not drawn), for which the inhibition is -1.58%. The result for `CCC(C)C(=O)Nc1cc([N+](=O)[O-])ccc1Cl` (stereo not drawn) reads -0.24%; that for `O=C(CSc1nnc(-c2ccccn2)n1-c1ccc(Cl)cc1)Nc1ccccc1-c1ccccc1`, -0.44%; that for `COC(=O)C1CN(CC(C)C)CCS(=O)(=O)N1Cc1ccc(C)cc1` (stereo not drawn), 1.11%. The result for `COc1ccc(Cn2c(=O)cc(C)[nH]c2=S)cc1` reads 48.1% (active); that for `Cc1ccc(CN2CC(C(=O)N3CCN(S(=O)(=O)c4ccccc4)CC3)CC2=O)cc1` (stereo not drawn), 9.15%; that for `Cc1ccnc(SC2CC(=O)N(c3ccccc3)C2=O)n1` (stereo not drawn), -0.14%. The result for `O=C(NC1CCC1)c1ccc(C#Cc2cccc(F)c2)c[n+]1[O-]` reads -2.83%. Regarding `Cn1c(=O)c2c(ncn2CC(=O)N2CCN(c3ccccc3)CC2)n(C)c1=O`, the inhibition is -2.46%. With `COc1ccc(CN(CCN2CCOCC2)C(=O)c2ccc(C)cc2)cc1OC`, the inhibition was -0.61%. The result for `CC(=O)Nc1ccc(OC[C@@H](O)CN2CCC(C(O)(c3ccccc3)c3ccccc3)CC2)cc1` reads 1.32%. In the case of `C=CCc1cccc2cc(C(=O)N3CCN(C(=O)OCC)CC3)c(=O)oc12`, the inhibition is -2.84%.

In the case of `CCOc1cc2[nH]c(=S)n(CCCN3CCCC3=O)c(=O)c2cc1OCC`, the inhibition is -0.84%. The result for `Cc1ccc(NC(=O)Cn2sc3ccccc3c2=O)cc1` reads -0.79%. The result for `Cc1cc2c(c(=O)n1Cc1ccco1)C(c1ccccc1)C(C#N)=C(N)O2` (stereo not drawn) reads 32.8% (active). On to `O=C(Nc1ccccc1)N1CCN(Cc2nc3ccccc3c(=O)[nH]2)CC1`, for which the inhibition is 0.95%. The result for `CN(C(N)=NC(=O)/C=C/c1ccccc1)C(C#Cc1ccccc1)Cc1ccccc1` (stereo not drawn) reads -1.59%; that for `COc1ccccc1C(=O)CSc1nnc(-c2ccccn2)n1-c1ccccc1`, 0.85%.

Regarding `COc1cccc(/C=C2\CC3(OC(C)=O)CCCN2C3)c1` (stereo not drawn), the inhibition is -1.67%. The result for `O=C1Nc2ccccc2OC1CC(=O)N1CCCCCCC1` (stereo not drawn) reads -2.05%; that for `COC(=O)C1CN(CCc2ccccc2)CCS(=O)(=O)N1Cc1ccc(F)cc1` (stereo not drawn), 2.78%; that for `COC(=O)c1ccccc1-n1cc(COC(=O)NCCc2ccccc2)nn1`, 0.82%. The result for `COc1ccc(C(=O)OCCN2CCN(C3CN(Cc4cn(Cc5ccccc5F)nn4)S(=O)(=O)C3)CC2)cc1OC` (stereo not drawn) reads 16.4%; that for `COc1ccc(N2CCN(CCNS(=O)(=O)c3ccc(C(C)(C)C)cc3)CC2)cc1`, 0.26%. The result for `COc1ccc2[nH]c3c(C)c4cc[n+](C)cc4c(C)c3c2c1` reads 92.9% (active); that for `O=S1(=O)c2ccc(Br)cc2OC[C@H](Cc2ccccc2)N1Cc1cn(Cc2ccccc2)nn1`, 1.7%. Consider `CCOc1ccc(-n2c(SCC(=O)Nc3cc(C)c(NC(=O)c4ccccc4)cc3OC)nnc2-c2cccc(Cl)c2)cc1`, for which the inhibition is -1.29%. For `CCCCCCN1CCS(=O)(=O)N(Cc2ccc(C(F)(F)F)cc2)C(C(=O)OC)C1` (stereo not drawn), the inhibition is -2.34%. Consider `CCOC(=O)N1CCN(C(=O)C[C@H]2C[C@@]3(C(=O)OC)C(=C[C@H](C(C)(C)C)O[C@@H]3C)N(Cc3ccc(Cl)cc3Cl)C2=O)CC1`, for which the inhibition was 0.78%. For `CCN(CC)C(=O)C(=O)c1cn(CC(=O)NCc2ccc3c(c2)OCO3)c2ccccc12`, the inhibition was 1.9%. The result for `CC(C)N(C(=O)Cn1cc(S(=O)(=O)CC(=O)N2CCOCC2)c2ccccc21)C(C)C` reads 0.05%. The result for `Cc1cccc(NC(=O)CSc2nnc(CCCCCNC(=O)OC(C)(C)C)o2)c1C` reads 34.9% (active). The result for `COC(=O)[C@]12C[C@H](CC(=O)NCc3ccccc3)C(=O)N(Cc3ccccc3)C1=C[C@H](COCc1ccccc1)O[C@@H]2C` reads 3.31%; that for `COc1ccc(NC2CCCN(C(=O)c3ccncc3)C2)cc1` (stereo not drawn), -3.03%; that for `O=C(NCCc1c[nH]c2ccccc12)OCc1cn(-c2c(F)cccc2F)nn1`, -1.24%.

As for `CCCCNC(=O)C[C@H]1C(=O)N(Cc2ccc(OC)cc2)C2=CCCC[C@@]21C(=O)OCC`, the inhibition is 5.53%. The result for `CC(=O)Oc1ccc2c(=O)oc(-c3ccc([N+](=O)[O-])cc3)nc2c1` reads 20.8% (active); that for `COc1ccc(NC(=O)CN(C)C(=O)c2cc(C)oc2C)cc1`, 0.64%; that for `COc1ccnc(C(=O)N2CCC(Oc3cccnc3)CC2)c1`, -0.76%. Take `O=C(CN1CCC(NC(=O)NCc2ccccc2)CC1)Nc1ccc2c(c1)OCCO2`: the inhibition was 1.96%. The result for `CCCCC(=O)N[C@@H]1CC[C@@]23CCCN2C(=O)CCC[C@H]3[C@H]1C` reads -2.76%; that for `COc1ccc(CCN2C(=O)N(c3ccc(OC)cc3)C(=O)C2CC(=O)Nc2ccc(OC)cc2)cc1` (stereo not drawn), 37.7% (active). The result for `COc1ccc(NC(=O)CSc2nnc(Cc3ccccc3)c(=O)n2N)cc1` reads -3.2%; that for `COC(=O)C[C@@H]1CC[C@H]2[C@@H](COc3ccc(NS(=O)(=O)CC(F)(F)F)cc3C(=O)N2C)O1`, 1.54%; that for `O=C1CCC2(CCC(c3ccc(Cl)cc3)CC2)N1CCO` (stereo not drawn), -1.17%.

`O=C(Nc1ccc(Cl)cc1)OCc1cc(-c2ccccc2)on1`: the inhibition was 2.42%. In the case of `NC1=CC(=O)C(=O)c2cccnc21`, the inhibition was 21.7% (active).

Turning to `Cc1ccsc1-c1cc(C(=O)O)c2c(ccc3ccccc32)n1`, the inhibition is -2.73%. As to `CCCCN1CCN(C(=O)c2ccc3c(c2)NC(=O)C(C)(C)O3)CC1`, the inhibition is 0.61%. The result for `CCOC(=O)C1=C(C)NC2=C(C(=O)CC(C)(C)C2)C1c1ccc2c(c1)OCO2` (stereo not drawn) reads 3.68%. On to `COc1ccc(CCNc2nc(C)cc(C)n2)cc1OC`, for which the inhibition was -1.42%. The result for `O=C(CN1CCN(c2ccc(O)cc2)CC1)Nc1ccc(-c2ccccc2)cc1` reads -0.69%; that for `O=C(NCc1cccs1)C1CCCN(S(=O)(=O)c2ccc([N+](=O)[O-])cc2)C1` (stereo not drawn), 1.19%; that for `Cc1cccc(NC(=O)C2CCCN(C(=O)Nc3ccc(F)cc3)C2)c1C` (stereo not drawn), 10.2%. The result for `CC(Cc1cccs1)N(Cc1ccc(Cl)cc1)C(=O)c1ccncc1` (stereo not drawn) reads 26.1% (active); that for `CN(C)S(=O)(=O)c1cccc(C(=O)N/N=C\c2ccco2)c1`, -2.24%; that for `COC(=O)c1ccc2nc(-c3ccc(Cl)cc3)c(Cc3cccc(F)c3)n2c1`, 10.2%. With `COC(=O)[C@]12C[C@H](CC(=O)NCc3ccccc3)C(=O)N(CCc3ccc(OC)c(OC)c3)C1=C[C@H](C(C)(C)C)O[C@@H]2C`, the inhibition was -1.24%.

Regarding `COc1ccc(-c2nnc(SCC(=O)c3ccc4c(c3)OCCO4)o2)cc1`, the inhibition is -0.81%. Regarding `O=C(NCCC1=CCCCC1)C1CCN(S(=O)(=O)c2ccc(Cl)s2)CC1`, the inhibition is -0.71%.

As for `COCCNC(=O)Nc1ccc2nc(-c3ccco3)c(-c3ccco3)nc2c1`, the inhibition is 91.1% (active). For the compound `CS(=O)(=O)c1cccc(-c2ccc3nncn3c2)c1`, the inhibition is 4.75%. As to `O=C(c1c[nH]c2ccccc12)N1CCC(Oc2cccnc2)CC1`, the inhibition was -3.48%. The result for `COC(=O)[C@]12C[C@H](CC(=O)NCCC(C)C)C(=O)N(CCc3ccc(OC)c(OC)c3)C1=C[C@H](C(C)(C)C)O[C@@H]2C` reads 34.2% (active).

`COC(=O)c1cc(S(=O)(=O)N2CCN(C(=O)C3CCCO3)CC2)cn1C` (stereo not drawn): the inhibition was -1.8%.

`CCCCNS(=O)(=O)c1ccc(S(=O)(=O)n2cnc3ccccc32)cc1`: the inhibition is 20.7% (active). The result for `CC(NC(=S)NC1CCCCC1)C(c1ccccc1)N1CCOCC1` (stereo not drawn) reads 0.56%. The result for `O=C(CSc1nc2ccccc2s1)NN=Cc1ccc(O)cc1O` reads -4.05%. The result for `Cc1cc([N+](=O)[O-])nn1CC(=O)Nc1ccc(Cc2ccncc2)cc1` reads -2.12%. As for `Cc1ccc2nc3c(cc(C(=O)NCCc4ccccc4)c(=N)n3CC3CCCO3)c(=O)n2c1` (stereo not drawn), the inhibition was -6.46%. For the compound `COC(=O)c1cc(S(=O)(=O)N2CCN(c3ccccc3C)CC2)cn1C`, the inhibition is -0.14%. The result for `O=C(CN1CCCCC1)NC(=O)Nc1ccccc1F` reads -2.79%. The result for `O=C(COC(=O)Cc1ccc([N+](=O)[O-])cc1)NC1CCCCCC1` reads 45.9% (active); that for `CCOc1ccc(NC(=O)c2ccc(NC(=O)CN3C(=O)C(=O)N(CC(C)C)C3=O)cc2)cc1`, 3.55%; that for `COc1nc(-c2ccc(Cl)cc2)ccc1-c1noc(-c2cccs2)n1`, 37.1% (active). As for `CN(C)CCNC(=O)Cc1ccc([N+](=O)[O-])cc1`, the inhibition is -0.93%. The result for `CCCC1(C(=O)OC)NC(c2ccco2)C2C(=O)N(C)C(=O)C21` (stereo not drawn) reads 26.9% (active); that for `CCN(CCO)C(=S)Nc1cc(C(=O)OC)ccc1C(=O)OC`, 2.08%.

Consider `CCN(CC)Cc1nc2sc(C)c(C)c2c(=O)[nH]1`, for which the inhibition is 2.13%. For the compound `O=C(NCc1ccc(Cl)cc1)C1CCCN(c2nc3ccccc3o2)C1` (stereo not drawn), the inhibition is 2.81%. The result for `O=C(c1ccc(C(F)(F)F)cc1)C1CCCN(C(=O)c2csnn2)C1` (stereo not drawn) reads 0.31%. For `Cn1nccc1/C=N\NC(=O)c1ccc(Cl)cc1`, the inhibition was 4.97%. Take `OC(CN1C2=NCCCN2c2ccccc21)c1ccc(Br)cc1` (stereo not drawn): the inhibition was 68.9% (active). Regarding `CC1CCN(c2ccc(C(=O)O)cc2NS(=O)(=O)c2ccc(Br)s2)CC1`, the inhibition was -1.98%. As for `FC(F)(F)c1ccccc1Cc1c(-c2ccccc2)nc2c3ccccc3ccn12`, the inhibition is 14.2%. `CCOC(=O)[C@]12CCCC3=C1N(CCC3)C(=O)[C@@H](CC(=O)N1CCSCC1)C2`: the inhibition was -0.01%. In the case of `COC(=O)C1CN(CCc2ccccc2)CCS(=O)(=O)N1Cc1cccc(Cl)c1` (stereo not drawn), the inhibition was 1.44%. The result for `COc1cc(C(=O)OC2CCOC2=O)c([N+](=O)[O-])cc1OC` (stereo not drawn) reads 22.8% (active).
